This is one part of a sample in which hits are shown more often than they occur.
Tgondii IFNg = T. gondii growth inhibition with IFN-gamma, primary screen, cell-based; Toxoplasma gondii growth in IFN-gamma-treated host cells; hits give low values; activity change, negative = inhibition, % (concentration not given with the values); 69,000 tested, 3.8% active; in the data active = activity change below about -70%, passing the limit was not always enough;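 also: host cells are HeLa cells infected with Toxoplasma gondii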
Of the large screens only hits and unclear results are named; the others gave an inactive call; ! = not confirmed by another sample.

C[C@H](CO)N1C[C@H](C)[C@H](CN(C)C(=O)Nc2ccc(C(F)(F)F)cc2)Oc2ccc(NS(=O)(=O)c3ccc(Cl)cc3)cc2CC1=O	none
CCn1c2c(ccc1=O)CC(NC(=O)c1ccnnc1)CC2 (stereo not drawn)	none
CCc1oc2c(-n3cnnc3)cccc2c1C	none
COCC1(C(=O)Nc2cccc(NC(=O)c3ccccc3OC)c2)CCC1	none
COc1ccc(OC)c(S(=O)(=O)NCc2nc(-c3ccccc3)oc2C)c1	none
COc1ccccc1NC(=O)c1nc(Nc2ccc(C)cc2)c2ccccc2n1	none
CCN(CC)CC1CCN(c2ncc3ncnc(Nc4ccc(F)c(Cl)c4)c3n2)CC1	none
Cc1cccc(S(=O)(=O)N2CCc3nc(-c4cnn(C)c4)nc(NC4CC4)c3C2)c1	Tgondii IFNg -94
CC(C)CC(=O)Nc1n[nH]c2c1CN(C(=O)C1CCN(C)CC1)C2(C)C	Tgondii IFNg -76.1
COc1ccc(CCNC(=O)CC2Nc3c4ccccc4nc(=S)n3C2=O)cc1OC (stereo not drawn)	none
O=C(NC1CCCCCC1)C1CC(=O)N(CCc2c[nH]c3ccc(Cl)cc23)C1 (stereo not drawn)	none
O=C(NCc1cccc(Cl)c1)c1c(O)c2cccnc2n(-c2cccc(F)c2)c1=O	none
Cc1cc(C(=O)Nc2ccc3c(c2)C(=O)N(C)[C@H]2CC[C@H](CC(=O)NCc4ccc(-c5ccccc5)cc4)O[C@@H]2CO3)no1	none
CN1C[C@H]2C[C@@H]1CN2c1cc2c(cc1F)c(=O)c(C(=O)O)cn2C1CC1	none
Cc1ccc(Nc2nc(C(=O)Nc3cccc(C)c3)nc3ccccc23)cc1	none
COc1ccc(C(=O)Nc2ccc(-c3nc(-c4cc(C)ccc4C)co3)cc2)cc1OC	none
O=C(NCc1cccc(Cl)c1)c1c(O)c2cccnc2n(-c2ccc(F)cc2)c1=O	none
O=C(Cc1ccccc1)Nc1nccs1	none
FC(F)(F)c1ccc2c(c1)Nc1ccccc1S2	none
CN(C)CCNC(=O)c1cc2n(n1)CCN(S(=O)(=O)c1ccccc1)C2	none
COc1ccc(-c2nsc3c(SCc4ccccc4)ncnc23)cc1	none
C[C@@H]1CN([C@@H](C)CO)C(=O)c2cccc(NC(=O)c3nc4ccccc4s3)c2O[C@@H]1CN(C)C(=O)Nc1ccc2c(c1)OCO2	none
Cc1cnn(Cc2nc(-c3ccc(NC(=O)CC4CCCC4)cc3)oc2C)c1	none
CN(C)S(=O)(=O)c1ccc(CNC(=O)C(C)(C)n2cnnn2)cc1	none
CO/N=C(/C(=O)NC1C(=O)N2C(C(=O)O)=C(C[N+]3(C)CCCC3)CSC12)c1csc(N)n1 (stereo not drawn)	none
CN(Cc1nc(-c2cccnc2)no1)Cc1cccs1	none
N#Cc1ccc(-c2ccc([C@@H]3[C@@H]4CN(Cc5cocn5)C[C@H]3N4)cc2)cc1	none
Cc1ccc(Cc2c(C)[nH]n(-c3nc4ccccc4[nH]3)c2=O)cc1	Tgondii IFNg -98
CCOc1cccc(C2c3[nH]c4ccccc4c3CCN2C(=O)c2cccnc2)c1 (stereo not drawn)	none
CCN(CC)CCCC(C)Nc1c2ccc(Cl)cc2nc2ccc(OC)cc12 (stereo not drawn)	Tgondii IFNg -72!
COC[C@H]1CN(C)C[C@@]12CCN(C(=O)N1CCCC1)C2	none
CN1CCN(C(=O)NCc2nc(-c3cccc(F)c3)c(-c3ccccn3)[nH]2)CC1	none
Cc1ccc2nc(COCC(=O)Nc3ncc(Cc4ccccc4)s3)[nH]c2c1	none
COc1ccc(CN2CCO[C@H]3[C@H]2CC[C@H]3OCCCn2cccn2)cc1	none
O=c1[nH]c2ccccc2nc1/C=C/c1cccs1	none
Cc1cc(F)ccc1S(=O)(=O)NCCc1sc(-c2ccc(Cl)cc2)nc1C	none
CC(C)(C)c1ccc(-c2noc(CSc3ccccn3)n2)cc1	none
COc1ccccc1N1CC(NC(=O)C(C)Cn2cnc3ccccc32)CC1=O (stereo not drawn)	none
CNC(=S)N1N=C(c2c(-c3ccccc3)c3cc(Cl)ccc3[nH]c2=O)CC1c1ccccc1 (stereo not drawn)	none
Cn1cc(-c2[nH]c3cc(NC(=O)[C@H](N)C4CCCCC4)cc4c3c2C=NNC4=O)cn1	Tgondii IFNg -78
CNCCCC1c2ccccc2C=Cc2ccccc21	Tgondii IFNg -81!
Cn1nc(C(F)(F)F)c(Cl)c1C(=O)N1CCCC1Cn1cccn1 (stereo not drawn)	none
Cc1ncsc1C(=O)N1CCOC(c2cc(C(=O)NCC(C)C)c3ccccc3n2)C1 (stereo not drawn)	none
Cc1nc(C2COCCN2C(=O)COc2ccc(F)cc2)cs1 (stereo not drawn)	none
COc1ccccc1OCC(=O)N1CCC[C@]2(C[C@@H](OC)CO2)C1	none
CCOc1nc(Nc2ccc(C(C)C)cc2)nc(NC2CCCCC2)n1	Tgondii IFNg -87
CN(C)C(=O)CO[C@H]1CN(Cc2ccoc2)[C@H]2COC[C@@H]12	none
C[C@H]1CN([C@@H](C)CO)C(=O)CCCn2nncc2CO[C@@H]1CN(C)C(=O)Nc1ccccc1C(F)(F)F	Tgondii IFNg -95.7
c1ccc(C2CCCN(c3ncnc4c3CCNC4)CC2)cc1 (stereo not drawn)	Tgondii IFNg -79
CN1CC2(CCCN(Cc3nccn3C)CC2)OC1=O (stereo not drawn)	none
Cc1cc(Nc2nc(N[C@@H](C)c3ccc(F)cc3)c(C#N)cc2F)n[nH]1	Tgondii IFNg -75
COc1ccc(C)cc1-c1ccc(C(N)=O)cn1	none
C[C@H](CO)N1C[C@H](C)[C@H](CN(C)S(=O)(=O)c2ccc(Cl)cc2)Oc2c(NC(=O)Nc3ccc(F)cc3)cccc2C1=O	Tgondii IFNg -81
CC(C)N(C)Cc1ncn2c1CN(C(=O)c1cscn1)CCC2	none
CCc1ccccc1NC(=O)c1c(O)c2cccnc2n(-c2ccc(F)cc2)c1=O	Tgondii IFNg -79
CCOc1ccccc1NC(=O)c1c(O)c2cccnc2n(-c2ccc(F)cc2)c1=O	none
CCCCS(=O)(=O)N1CCC2(CC1)CC2	none
COc1cc(NC(=O)CN2C(=O)CCc3cc(Br)ccc32)cc(OC)c1	none
CC(=O)N1CCC2(C=C(C(=O)N3CCCC3)c3ccccc32)CC1	none
Cc1oc(-c2ccccc2)nc1Cc1noc(-c2cccnc2)n1	Tgondii IFNg -86.8
Cc1ccc(N2CC(NC(=O)c3cc4n(n3)CCCN(C)C4)CC2=O)cc1 (stereo not drawn)	none
Cc1cc(CNC(=O)c2ccc(=O)[nH]n2)c2[nH]c(-c3ccccc3)c(C)c2c1	none
CN(Cc1ncc[nH]1)C1CCN(C(=O)c2ccccc2)CC1	none
C[C@H](CO)N1C[C@H](C)[C@H](CN(C)Cc2ccc(Cl)c(Cl)c2)Oc2ccc(NC(=O)C3CCCCC3)cc2CC1=O	none
Cc1nnsc1C(=O)N(Cc1ccccc1)C(C)C	none
Cc1nnsc1C(=O)OCCN(C)c1ccc(C#N)cn1	none
COc1ccc2[nH]c(=O)c(CN(C(=O)c3ccco3)C(C)C)cc2c1	none
COc1cc(OC)cc(-c2noc(-c3nnn(Cc4nc(-c5ccc(C)cc5)oc4C)c3C)n2)c1	none
CCOc1ccc(C(=O)N2CCC(C)CC2)cc1	none
O=C(CC(SC(=O)c1ccccc1)c1ccc(Cl)cc1)c1ccccc1 (stereo not drawn)	none
O=C(CN1CCCC1Cn1cccn1)Nc1ccnn1C1CCCC1 (stereo not drawn)	none
O=C(CCc1cc(=O)[nH]o1)N1CCCC(c2ccn[nH]2)C1 (stereo not drawn)	none
O=C(NC1CCN(Cc2ccccc2)CC1)c1csc(-c2ccc(N3CCCC3)nc2)n1	Tgondii IFNg -85.3
COc1cccc(-c2nc3c(s2)CN(C(=O)Nc2ccc(Br)cc2)CC3)c1	none
Cc1c(CN(C)C(=O)c2cccc(C#CC(C)(C)O)c2)cnn1C	none
COCC(=O)NCCc1nc(N(C)C)ncc1-c1ccncc1	none
Cc1nc2ccccc2n2cc3c(=O)n(C)c(=O)n(C)c3c12	none
O=c1n(Cn2nnc3ccccc32)nc(C(F)(F)F)c2cccn12	none
Cc1ccc(C)c(-c2nc(CSc3nc4c(=O)[nH]cnc4n3-c3ccccc3)c(C)o2)c1	Tgondii IFNg -80

Source: PubChem
